Experimental data: PubChem BioAssay AID602274 (Sanford-Burnham Center for Chemical Genomics, 2012)
About 160 (0.044%) of roughly 360,000 compounds were called active. Shown is part of a subset that was picked to be rich in actives. A number with no mark means an inactive call. No stated cut-off is given here; in the data, active means survival enhancement above about 18%; inactive means the rest.

Assay: compounds raising survival of dissociated human iPSCs – cell-based, ATPlite luminescence, primary screen (AID 602274);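 further: cells exposed to compounds for 16 hours before the ATP read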
Details: hiPSC single-cell survival, at 20 µM, hits give high values, 100% = ROCK inhibitor wells, 0% = DMSO

Structure (SMILES)	survival enhancement
CCc1nnc(NC(=O)C2CC(=O)N(c3ccc4c(c3)OCCO4)C2)s1 (centres undefined)	-0.7%
CCOC(=O)C1(Cc2cccc(OC)c2)CCCN(S(=O)(=O)c2cccnc2)C1 (centres undefined)	1.2%
COc1ccc(C(=O)NNC(=O)c2cnccn2)cc1[N+](=O)[O-]	-1.9%
O=C(CN1C(=O)c2cccnc2Oc2ccc(Cl)cc21)Nc1ccc(F)cc1	-2%
OCCC1CN(Cc2ccc3nsnc3c2)CCN1C1CCCC1 (centres undefined)	1.5%
COc1ccc(-c2cc(C(F)(F)F)n3nc(C(=O)N4CCOCC4)c(Cl)c3n2)cc1	3.2%
CN1CCN(C(=O)c2cnn(-c3ccccc3)c2NC(=O)c2ccc([N+](=O)[O-])cc2)CC1	0.5%
CN(C)N(C)C(=O)C(O)(c1ccccc1)c1ccccc1	-0.9%
Cc1cc(=O)n2nc(N3CCCC(C(=O)NCCC4=CCCCC4)C3)sc2n1 (centres undefined)	1.7%
CC1(C(=O)NS(=O)(=O)c2cccc(F)c2)CCN1C(=O)Cc1cc(F)ccc1F (centres undefined)	0.9%
Cc1ccc(C(=O)N/C(=C\c2ccco2)C(=O)NC2CCS(=O)(=O)C2)cc1 (centres undefined)	-0.5%
CCOc1ccc(OCC)c(NC(=O)C(NS(=O)(=O)c2ccc3c(c2)oc(=O)n3C)C(C)C)c1 (centres undefined)	-3.4%
Nc1[nH]c(=S)nc2nc(-c3ccccc3)c(-c3ccccc3)nc12	-2%
COc1ccc(NC(=O)CC2C(=O)NC3CCCCC3N2C(=O)c2ccc(F)cc2)cc1 (centres undefined)	-0.2%
Cc1c(S(=O)(=O)N2CC(C)CC(C)C2)c(=O)n(C)c(=O)n1C (centres undefined)	-0.4%
COc1cc(OC)cc(-c2c(C#Cc3ccsc3)c3cc(-c4ccc(SC)cc4)ccc3n2C)c1	1.4%
CCc1nc2ccc(C(=O)N3CCN(S(=O)(=O)CC)CC3)cn2c1N(C=O)CCC(C)C	0.9%
CC(=O)Nc1ccccc1C(=O)C(=O)Nc1ccc(F)cc1	3.3%
CC(=NCc1ccc2c(c1)OCO2)C1=C(O)c2ccccc2C1=O	2.2%
COc1ccc(C(=O)CSc2nnc(NC(=O)C3CC(=O)N(c4cccc(OC)c4)C3)s2)cc1 (centres undefined)	0.9%
Cc1noc(C)c1NC(=O)Nc1ccc2c(c1)C(=O)N([C@H](C)CO)C[C@H](C)[C@@H](CN(C)C(=O)Nc1ccc(C(F)(F)F)cc1)O2	-1.8%
O=C(Nc1ccncc1)c1c(F)cccc1F	39.6% (active)

Structure (SMILES)	survival enhancement
CCc1ccc([C@@H]2CC(=O)[C@@H]3CN(S(=O)(=O)c4ccc(C)cc4)[C@H](c4ccc(Cl)cc4)C[C@@H]3N2S(=O)(=O)c2ccc(C)cc2)cc1	0.5%
O=C(c1cccs1)N1C[C@H](n2cc(C3CC3)nn2)[C@@H](O)C[C@@H]1c1ccccc1	-0.3%
O=[n+]1c2c(n([O-])c3cc(Br)ccc31)CCC2	3.1%
O=C(Nc1ccccc1N1CCCC1)c1ccc(F)c(S(=O)(=O)N2CCOCC2)c1	-0.3%
O=C(Nc1ccncc1)c1ccccc1[N+](=O)[O-]	28.4% (active)
O=C(Nc1nc(-c2ccncc2)cs1)C1COc2ccccc2O1 (centres undefined)	103% (active)
O=C(Nc1ccccc1-c1ccccc1)c1ccccc1[N+](=O)[O-]	0.6%
C=CCn1c(C23CC4CC(CC(C4)C2)C3)n[nH]c1=S	-0.3%
O=C(Nc1ccc(N2CCN(C(=O)c3ccccc3)CC2)c(Cl)c1)c1ncn[nH]1	0.4%
Cc1ccccc1C(OCCN(C)C)C1CCCCC1 (centres undefined)	-3.9%
N#C/C(=C(\O)C(F)(F)F)c1nnc2n1CCCCC2	2%
CCOc1ccc(OCC)c(-c2c(=O)n(OCc3ccc(Cl)cc3)c3ccccc3[n+]2[O-])c1	0%
Cn1cc(CN2CCCC(CO)C2)c(-c2ccc(Oc3ccccc3)cc2)n1 (centres undefined)	4.5%
C=Cc1ccc(C(=O)N2CCCC(CCC(=O)N3CCN(c4ccccn4)CC3)C2)cc1 (centres undefined)	-0.4%
CC1(C(=O)NCCc2c[nH]c3ccccc23)C=CC2(CCCCC2)N1C(=O)c1ccccc1 (centres undefined)	-0.6%
COC(=O)CCSc1cc([N+](=O)[O-])cc2c1c(C1OCCS1)nn2-c1ccccc1 (centres undefined)	19.1% (active)
CCN(CC)S(=O)(=O)c1ccc(N2CCCC2)c(NS(=O)(=O)c2cccs2)c1	0.5%
O=C(NCc1ccccc1CN1CCCC1)c1cccc(S(=O)(=O)Nc2ccc(F)cc2)c1	-0.3%
CC1CCN(C(=O)/C(=C\c2ccccc2F)NC(=O)c2ccccc2)CC1	-0.6%
CC1CCCCC12NC(=O)N(CC(=O)N1CCN(c3ccccc3)CC1)C2=O (centres undefined)	-0.5%
CCCCN(CCCC)C(=O)CCS(=O)(=O)c1ccc2c(c1)n(C)c(=O)c(=O)n2C	2.7%
COc1ccccc1NC(=O)C(C)OC(=O)CC1CCCC1 (centres undefined)	-0.5%

Structure (SMILES)	survival enhancement
CC(C)CCN1CCN(C/C=C/c2ccco2)CC1CCO (centres undefined)	-0.4%
Cc1ccc2c(c1)nnc1nnc(SCC(=O)O)n12	-0.2%
CCN(CC)c1ccc(NC(=O)c2ccc(=O)[nH]c2)cc1S(=O)(=O)Nc1ccc(OC)cc1	1.7%
CCCNc1c(N)c(=O)c1=O	-0.6%
CC1CCCC(NC(=O)COC(=O)c2ccccc2C(=O)N(C)C2CCCCC2)C1C (centres undefined)	0.8%
O=C(NCC(c1ccco1)N1CCc2ccccc2C1)c1ccccc1Cl (centres undefined)	-0.3%
C[C@H](NC(=O)C1CC(=O)N(c2ccc3c(c2)OCCO3)C1)C(=O)N1CCC(C(=O)O)CC1 (some centres undefined)	-0.4%
N#C/C(=C(\O)CCl)c1nnc2n1CCCCC2	2.8%
COc1ccc(C(C#N)(CC(=O)O)c2cnccn2)cc1OC (centres undefined)	27% (active)
CC(=O)Nc1ccc(S(=O)(=O)Oc2ccc(/C=N/N=C3/NC(=O)C(CC(=O)O)S3)cc2)cc1 (centres undefined)	2%
CC(=O)NNC1=Nc2ccccc2N(C)C(C)C1 (centres undefined)	-0.5%
CC1CCCCC1NC(=O)CCS(=O)(=O)c1cccc2nonc12 (centres undefined)	1.2%
Cc1nc2ccc(N)nc2nc1C	-2%
CCc1c(C)sc(NC(=O)c2cccs2)c1C(N)=O	-1.4%
CCc1nc2ccc(C(=O)Nc3cccc(OC)c3)cn2c1N(CCC(C)C)CCN(C)C	-0.8%
O=C(O)c1ccc(NS(=O)(=O)c2ccc3c(c2)C(=O)c2cc(S(=O)(=O)Nc4ccc(C(=O)O)cc4)ccc2-3)cc1	4.4%
CCCCN1C(=O)CC(N2CCOCC2)C1=O (centres undefined)	1.8%
C=CCOc1ccc(C2/C(=C(\O)c3c(C)[nH]c(C(=O)OC)c3C)C(=O)C(=O)N2CCN(C)C)cc1 (centres undefined)	3.5%
COc1cccc(OC)c1C(=O)Nc1ccc(Cc2ccncc2)cc1	0.6%
CC(C)CCOc1ccc(C(=O)Nc2cc(S(=O)(=O)N3CCOCC3)ccc2N2CCOCC2)cc1	-2.4%
